According to PubChem BioAssay (NCATS):
Inconclusive results are not listed. Active and inactive are the calls of the source. Unless noted, the call rests on the fitted dose curve.

Key:
[1] = Primary qHTS for inhibitors of SARS-S pseudo-typed particle cell entry (AID 1479145); further: nearly all actives have a fitted effect of over 45% in size
[2] = Primary qHTS for Huh7 cytotoxicity: counterscreen for inhibitors of MERS-S pseudotyped particle cell entry (AID 1479147)
[3] = Primary qHTS for inhibitors of MERS-S pseudo-typed particle cell entry (AID 1479149); further: nearly all actives have a fitted effect of over 60% in size
[4] = Primary qHTS for Vero E6 cytotoxicity: counterscreen for inhibitors of SARS-S pseudo-typed particle cell entry (AID 1479150)
[5] = molecular target: Calcium and integrin-binding protein 1 (Homo sapiens) (UniProt Q99828); assay: Primary qHTS for Identification of Calcium Integrin Binding Protein 1 (CIB1) Competitor (AID 1508620; active means well fitted curve in the direction sought with a large enough effect; an effect the other way counts as inactive or inconclusive;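 further: GST tagged CIB1 binding a fluorescein labelled alphaIIb integrin peptide tracer; top concentration of the series differs between compounds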)
In short: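 Fluorescence polarization competition: CIB1-GST (1 uM final) preincubated with compound 15 min at room temperature, then FITC-labeled alphaIIb peptide (100 nM final) added for another 15 min. Polarization read at Ex 480/Em 540.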

[6] = molecular target: Calcium and integrin-binding protein 1 (Homo sapiens) (UniProt Q99828); assay: Validation qHTS for Identification of Calcium Integrin Binding protein 1 (CIB1) Competitor (AID 1508618; active means well fitted curve in the direction sought with a large enough effect; an effect the other way counts as inactive or inconclusive)
In short: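 Displacement of FITC-alphaIIb peptide (100 nM) from CIB1-GST (1 uM) is monitored by polarization in quantitative HTS format; buffer carries 5 mM CaCl2 and 125 mM NaCl at pH 7.4, incubations are at room temperature.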

[7] = Primary qHTS for small molecule stabilizers of the endoplasmic reticulum resident proteome: Secreted ER Calcium Modulated Protein (SERCaMP) assay (AID 1508630; active means well fitted curve in the direction sought with a large enough effect; an effect the other way counts as inactive or inconclusive)
In short: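 The SH-SY5Y reporter protocol was run at 3 concentrations up to 38.3 uM (primary) or 11 concentrations (follow-up): 16 h compound, 100 nM thapsigargin for 4 h, then extracellular luciferase luminescence.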

[8] = molecular target: Cytochrome P450 2C9 (Homo sapiens) (UniProt P11712); assay: Cytochrome P450 family 2 subfamily C member 9 (CYP2C9) small molecule antagonists: luciferase biochemical (cell-free) qHTS assay (AID 1645842; active means well fitted curve in the direction sought with a large enough effect in the repeat runs; an effect the other way counts as inactive or inconclusive; further: series mostly up to about 57 µM; nearly all actives have a fitted effect of over 55% in size)
In short: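 P450-Glo CYP2C9 system: proluciferin substrate with enzyme in mix containing 0.4% BSA, 10 min at room temperature, then NADPH regeneration solution added and incubated 1 h at 37C. Detection reagent stopped reaction; luminescence read after 20 min as RLU.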

Measured: Potency

Chain of Calcium and integrin-binding protein 1 (Homo sapiens) (Q99828 whole entry, looked up): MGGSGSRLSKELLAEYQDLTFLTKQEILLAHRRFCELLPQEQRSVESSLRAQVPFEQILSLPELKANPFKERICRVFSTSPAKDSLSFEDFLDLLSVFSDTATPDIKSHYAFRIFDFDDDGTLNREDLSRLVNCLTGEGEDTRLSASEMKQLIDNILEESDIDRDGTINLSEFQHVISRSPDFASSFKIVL
Chain of Cytochrome P450 2C9 (Homo sapiens) (P11712 whole entry, looked up): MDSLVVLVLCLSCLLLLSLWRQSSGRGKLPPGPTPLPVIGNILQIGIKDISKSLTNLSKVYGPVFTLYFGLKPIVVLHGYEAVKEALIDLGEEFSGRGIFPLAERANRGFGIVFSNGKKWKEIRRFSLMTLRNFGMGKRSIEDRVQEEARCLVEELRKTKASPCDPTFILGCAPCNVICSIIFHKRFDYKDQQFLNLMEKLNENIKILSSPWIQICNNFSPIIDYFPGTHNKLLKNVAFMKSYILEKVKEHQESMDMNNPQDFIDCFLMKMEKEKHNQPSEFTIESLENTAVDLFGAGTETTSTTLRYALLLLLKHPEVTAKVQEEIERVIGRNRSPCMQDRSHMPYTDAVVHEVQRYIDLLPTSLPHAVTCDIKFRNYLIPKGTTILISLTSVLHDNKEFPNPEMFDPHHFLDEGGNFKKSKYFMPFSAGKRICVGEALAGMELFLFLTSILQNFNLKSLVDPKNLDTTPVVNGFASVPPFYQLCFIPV

CCC(C)(Oc1ccc(C2(c3ccc(OC(C)(CC)C(=O)O)cc3)CCCCC2)cc1)C(=O)O (centres undefined)
inactive: [1] | [2] | [3] | [4]

S=c1[nH]c2ccccc2s1
inactive: [1] | [2] | [3] | [4]

O=C(O)CNC(=O)CNC(=O)CNC(=O)CSC(=O)c1ccccc1
inactive: [1] | [2] | [3] | [4]

CNCc1ccc(-c2[nH]c3cc(F)cc4c3c2CCNC4=O)cc1
inactive: [1] | [2] | [3] | [4]

CCOc1cc(NC(C)=O)ccc1C(=O)OC
inactive: [1] | [2] | [3] | [4]

COc1ccc2cc(CCC(C)=O)ccc2c1
inactive: [1] | [2] | [3] | [4]

CC(=O)Oc1cccc(C)c1
inactive: [1] | [2] | [3] | [4]

CN(C)CC/C=C1/c2ccccc2COc2ccc(CC(=O)O)cc21
inactive: [1] | [2] | [3] | [4]

O=C1NS(=O)(=O)c2ccccc21
inactive: [1] | [2] | [3] | [4]

CC1=NN(c2ccccc2)C(=O)C1
inactive: [1] | [2] | [3] | [4]

CC(C)(C)NCC(O)c1ccc(O)c(CO)c1 (centres undefined)
inactive: [1] | [2] | [3] | [4]

NCCCC(N)(C(=O)O)C(F)F (centres undefined)
inactive: [1] | [2] | [3] | [4]

CCCCCCCC(=O)OCC(O)CO (centres undefined)
inactive: [1] | [2] | [3] | [4]

CCCCC(CC)COC(=O)/C=C/c1ccc(OC)cc1 (centres undefined)
inactive: [1] | [2] | [3] | [4]

C[C@@H]1CN(c2c(F)c(N)c3c(=O)c(C(=O)O)cn(C4CC4)c3c2F)C[C@H](C)N1
inactive: [1] | [2] | [3] | [4]

CCCCCCCCCCC(CO)CCCCCCCC (centres undefined)
inactive: [1] | [2] | [3] | [4]

CC(C[N+](C)(C)C)OC(N)=O (centres undefined)
inactive: [1] | [2] | [3] | [4]

CN(C(=O)C(Cl)Cl)c1ccc(OC(=O)c2ccco2)cc1
inactive: [1] | [2] | [3] | [4]

c1ccc2[nH]ccc2c1
inactive: [1] | [2] | [3] | [4]

[O-][n+]1cccc(/C(Cl)=N/OC[C@@H](O)CN2CCCCC2)c1
inactive: [1] | [2] | [3] | [4]

NC1=NC(=O)N2CC12 (centres undefined)
inactive: [1] | [2] | [3] | [4] | [5]

N#C/C(=C1\SCC(c2ccccc2Cl)S1)n1ccnc1 (centres undefined)
inactive: [1] | [2] | [3] | [4]

N[C@H]1C(O)O[C@H](CO)[C@@H](O)[C@@H]1O (some centres undefined)
inactive: [1] | [2] | [3] | [4]

O=C(Nc1cccc(C2=NCCN2)c1)Nc1cccc(C2=NCCN2)c1
inactive: [1] | [2] | [3] | [4]

O=C(O)CC(O)C(=O)O (centres undefined)
inactive: [1] | [2] | [3] | [4]

CC(=O)Oc1ccccc1C(=O)O
inactive: [1] | [2] | [3] | [4]

C[N+](C)(C)CC(=O)O
inactive: [1] | [2] | [3] | [4] | [6]

NC(CO)C(=O)NNCc1ccc(O)c(O)c1O (centres undefined)
inactive: [1] | [2] | [3] | [4]

CN(C)[C@@H]1C(=O)C(C(N)=O)=C(O)[C@@]2(O)C(=O)C3=C(O)c4c(O)cccc4[C@@](C)(O)[C@H]3[C@H](O)[C@@H]12
inactive: [1] | [2] | [3] | [4] | [5] | [7] | [8]

COC(=O)c1ccc2c(C(=Nc3ccc(N(C)C(=O)CN4CCN(C)CC4)cc3)c3ccccc3)c(O)[nH]c2c1
inactive: [1] | [2] | [3] | [4]

CCCCCCCCCCCCCC(=O)OC(C)C
inactive: [1] | [2] | [3] | [4]
